Data: PubChem BioAssay AID485353 (National Center for Advancing Translational Sciences (NCATS), 2010)
Screen size: about 330,000 compounds; about 610 (0.18%) were called active. Where a call stands in place of a potency, no number is given. Roughly 2% stayed inconclusive and do not appear here. The sample holds actives, similar compounds and a random draw of the others, so the mix is not that of the screen. Values without a mark were called inactive. Calls come from the whole dose curve.
Potency is the fitted concentration of half-maximal effect.

Assay: qHTS of Yeast-based Assay for SARS-CoV PLP; note: nearly all actives have a fitted effect of over 55% in size
Conditions: S. cerevisiae expressing SARS-CoV PLpro; Potency: growth rescue; series mostly up to 32.9 µM
In the case of `CC(C)(Oc1ccc(Cl)cc1)C(=O)OCC(=O)NCCc1ccc(S(N)(=O)=O)cc1`, the Potency is reported as “inactive”.
For `CC(C)CC(=O)c1c[nH]c(C(=O)NCc2ccccc2)c1`, the Potency was “inactive”.
With `CCOCCCNC(=O)C(NC(=O)c1ccc(=O)[nH]c1)c1ccc(Cl)cc1` (configuration not stated) the Potency was “inactive”.
With `CN(CC(=O)NCCN1CCOCC1)S(=O)(=O)c1ccc(F)cc1` the Potency was “inactive”.
For `CCCCc1ccc(NC(=O)CN2C(=O)NC(Cc3ccccc3)C2=O)cc1` (configuration not stated), the Potency was “inactive”.
With `COC(=O)c1cc(OC)c(OC)cc1NC(=O)CSc1ccc(C)cc1` the Potency was “inactive”.
With `CCC(=O)Nc1c(C)n[nH]c1C` the Potency was 10 µM (active).
In the case of `O=S(=O)([N-]c1nc2ccccc2nc1-[n+]1ccc(Cc2ccccc2)cc1)c1ccc(Br)s1`, the Potency is reported as “inactive”.
With `COc1ccc(CNC(=O)C(=O)NCC2OCCN2C(=O)c2ccc(OC)cc2)cc1` (configuration not stated) the Potency was “inactive”.
For `CCOC(=O)[C@@H]1[C@H]2COc3cc(OC)ccc3[C@H]2N2C(=O)N(c3ccc(F)cc3)C(=O)[C@]12C`, the Potency was “inactive”.
For `CC(=N\NC(=O)c1cc(Br)ccc1O)/C(=N/O)C(=O)Nc1ccccc1`, the Potency was “inactive”.
For `COc1ccc(N(CCC(=O)NCCc2ccccc2)S(=O)(=O)c2ccc(C)cc2C)cc1`, the Potency was “inactive”.
In the case of `CCC(C)NC(=O)C1CCCN(C(=O)NC2CCCCC2)C1` (configuration not stated), the Potency is reported as “inactive”.
In the case of `CCc1cccc2c(C#N)cn(CC(=O)N3CCOCC3)c12`, the Potency is reported as “inactive”.
`CCCC[C@]12Cc3cc(OC)c(OC)cc3C(O1)C1=C(CC3(CCCCC3)OC1=O)O2` showed an activity, positive = growth rescue of 5.12% [at 6.58 µM].
With `CC[C@]12c3[nH]c4cc(CCC(=O)N(C)C)ccc4c3CCN1C(=O)[C@@H](CC(=O)NCCCN(C)C)C[C@@H]2C(=O)N1CCN(C(=O)c2ccco2)CC1` the Potency was “inactive”.
In the case of `Cc1nc2ccc(C(=O)N/N=C/c3ccc(O)cc3)cc2[nH]1`, the Potency is reported as “inactive”.
In the case of `COc1ccc(C(C(=O)NC(C)(C)C)N(Cc2ccc(F)cc2)C(=O)CCC(=O)Nc2cc(C)on2)cc1` (configuration not stated), the Potency is reported as “inactive”.
For `CCN(CC)c1ccc(/C=N/Nc2nc(C)cc(C)n2)c(O)c1`, the Potency was 5.01 µM (active).
In the case of `CCOc1c(Nc2cccc(Cl)c2)c(=O)c1=O`, the Potency is reported as “inactive”.
With `CC(C)N1CCC(=NNc2ccc([N+](=O)[O-])cc2S(=O)(=O)N2CCOCC2)CC1` the Potency was “inactive”.
In the case of `Cc1nn2c(c1-c1ccccc1)N=C(c1ccco1)CC2c1ccccc1` (configuration not stated), the Potency is reported as “inactive”.
In the case of `CCc1cccc2c3c([nH]c12)C(CC)(CC(=O)O)OCC3` (configuration not stated), the Potency is reported as 20 µM (active).
With `Cc1cccc(N2O[C@H]3C=CC2CCCC3)n1` the Potency was “inactive”.
In the case of `CC1CC(C)CN(C/C=C/c2ccccc2[N+](=O)[O-])C1` (configuration not stated), the Potency is reported as “inactive”.
For `Cc1ccc(C(=O)COC(=O)CCN2C(=O)C3C4CCC(C4)C3C2=O)cc1C` (configuration not stated), the Potency was “inactive”.
In the case of `CSc1nc(-c2ccco2)nn1C(=O)c1ccccc1Cl`, the Potency is reported as “inactive”.
For `COc1ccc(N(C(=O)CNC(=O)c2ccco2)C(C(=O)NCC2CCCO2)c2ccccc2)cc1Cl` (configuration not stated), the Potency was “inactive”.
For `CN(C(=O)CN1C(=O)NC(C)(CCc2ccccc2)C1=O)c1ccccc1` (configuration not stated), the Potency was “inactive”.
With `Nc1ccc(Nc2cc(O)c3ncccc3c2)cc1` the Potency was “inactive”.
For `CCOC(=O)CN1C(=O)N[C@@H](c2ccc(Br)cc2)C(C(C)=O)=C1C`, the Potency was “inactive”.
For `Cc1[nH]n(-c2ccccc2)c(=O)c1/C=N/NC(=O)c1ccoc1C`, the Potency was 2.51 µM (active).
In the case of `CC(C#N)(NC(=O)CN1CCN(S(=O)(=O)c2cc(C(F)(F)F)ccc2Cl)CC1)C1CC1` (configuration not stated), the Potency is reported as “inactive”.
In the case of `CC(C)Cc1nnc(NC(=O)CCC(=O)Nc2ccc3cn[nH]c3c2)s1`, the Potency is reported as “inactive”.
With `Cc1ccc(SCc2c(C(=O)N/N=C/C3CC=CCC3)nnn2-c2nonc2N)cc1` (configuration not stated) the Potency was “inactive”.
In the case of `Cc1cccc(N=C2NC(=O)/C(=C/c3cn(C)c4ccccc34)S2)c1`, the Potency is reported as 15.8 µM (active).
With `Cc1ccc(/C=N/NC(=O)C2=NNC(c3ccccc3)(c3ccccc3)C2)c(O)c1` the Potency was 3.55 µM (active).
With `CC(C)=C1C2CCC1C1C(=O)N(NC(=O)c3ccco3)C(=O)C21` (configuration not stated) the Potency was 2.82 µM (active).
For `CCCCN(CC(=O)Nc1cccc(S(=O)(=O)N2CCCC2)c1)Cc1nc2ccccc2c(=O)[nH]1`, the Potency was “inactive”.
For `O=C(CN1C(=O)/C(=C\c2ccc(C(F)(F)F)cc2)Sc2ccccc21)NCc1ccco1`, the Potency was 12.6 µM (active).
For `CCc1nccn1CCC(=O)N1CCCC(N2CCN(c3ccccc3F)CC2)C1` (configuration not stated), the Potency was “inactive”.
For `c1ccc2cc3c(NCCN4CCOCC4)ccnc3cc2c1`, the Potency was “inactive”.
With `Cn1c(SCC(=O)NC2CCCCC2)nnc1-c1ccc(N)cc1` the Potency was “inactive”.
For `N#Cc1ccc(C2=CC(=O)C[C@H](c3ccc(Cl)cc3)C2)cc1`, the Potency was “inactive”.
In the case of `CC1(C)Cc2nc3sc4c(SCC(=O)NC(c5ccccc5)c5ccccc5)ncnc4c3cc2CO1`, the Potency is reported as “inactive”.
With `O=C(NCCCCCCCCCNC(=O)C(F)(F)F)C(F)(F)F` the Potency was “inactive”.
With `Cc1ccc(OCCC(=O)Nc2ccc(S(=O)(=O)Nc3nccs3)cc2)cc1` the Potency was “inactive”.
In the case of `CCCCNc1nc2ccccc2nc1NS(=O)(=O)c1cccs1`, the Potency is reported as “inactive”.
In the case of `Cc1ccc2occ(/C=N/NC(=O)c3ccccc3C)c(=O)c2c1`, the Potency is reported as “inactive”.
With `O=C(N/N=C/c1cc([N+](=O)[O-])ccc1O)/C(=C\c1cccs1)NC(=O)c1ccccc1` the Potency was 3.98 µM (active).
With `CCCCn1c(N)c(N(CC(C)C)C(=O)c2cnc(C)cn2)c(=O)[nH]c1=O` the Potency was “inactive”.
In the case of `COc1ccc(NC(=O)CCS(=O)(=O)c2cc3c(cc2Cl)NC(=O)CO3)cc1OC`, the Potency is reported as 10 µM (active).
In the case of `CCCCOC(=O)CNc1nnc(SCC(=O)OCC)[nH]c1=O`, the Potency is reported as “inactive”.
In the case of `COc1cccc(C(CC(=O)NCCN2CCOCC2)NS(=O)(=O)c2ccc(C)cc2)c1OC` (configuration not stated), the Potency is reported as “inactive”.
In the case of `Cc1nc2c(C(=O)NCc3cccs3)cnn2c(C)c1Cc1ccc(F)cc1`, the Potency is reported as “inactive”.
With `Cc1cc2ccccc2n2c(SCC(=O)N3CCN(C(=O)c4ccco4)CC3)nnc12` the Potency was “inactive”.
In the case of `Cc1[nH]n(-c2ccc([N+](=O)[O-])cc2)c(=O)c1C=NCCN1CCN(C(=O)c2ccccc2F)CC1`, the Potency is reported as “inactive”.
For `CC(=O)c1ccc(NC(=O)C2CC(=O)Nc3nc4ccccc4n32)cc1` (configuration not stated), the Potency was “inactive”.
In the case of `Cc1ccc(N=C2NC(=O)/C(=C/C=C/c3ccco3)S2)cc1C`, the Potency is reported as “inactive”.
With `COc1ccc(C)cc1NC(=O)CSc1ccc(Cl)cc1` the Potency was “inactive”.
In the case of `Cc1ccc(-n2[nH]c(C)c(/C=N/NC(=O)c3cccc([N+](=O)[O-])c3)c2=O)cc1C`, the Potency is reported as 1.26 µM (active).
In the case of `Cc1cc(OC(=O)c2ccccc2Cl)ccc1N1C(=O)CCC1=O`, the Potency is reported as “inactive”.
For `O=C(CSc1ncnc2c1cnn2CCc1ccccc1)Nc1ccc(F)cc1`, the Potency was “inactive”.
For `CCOC(=O)N1CCN(C(=O)COC(=O)c2cccc(S(C)(=O)=O)c2)CC1`, the Potency was “inactive”.
In the case of `CCc1ccccc1N1C(=O)C2C3CC(=O)C(c4ccccc43)C2C1=O` (configuration not stated), the Potency is reported as “inactive”.
With `Cc1ccc(S(=O)(=O)N2[C@@H](c3cccc(Cl)c3)C(C(=O)O)=CC[C@H]2c2ccc(Cl)c(Cl)c2)cc1` the Potency was “inactive”.
In the case of `O=C(NC1CCN(S(=O)(=O)c2ccc(F)cc2)CC1)c1ccccc1`, the Potency is reported as “inactive”.
For `COc1ccc(NC(=O)C2CCC(CNS(=O)(=O)c3csc(C(N)=O)c3)CC2)cc1OC` (configuration not stated), the Potency was “inactive”.
With `CN(C)C(=O)N1CCNCC1` the Potency was “inactive”.
In the case of `COc1ccc(-c2cc(=O)oc3cc(OC(C)C(=O)NCC4CCC(C(=O)O)CC4)ccc23)cc1` (configuration not stated), the Potency is reported as “inactive”.
With `COc1ccc(/C=N/NC(=O)c2ccncc2)cc1CN1CCCc2ccccc21` the Potency was “inactive”.
In the case of `CC(C#N)OC(=O)c1cccnc1SCC(=O)Nc1ccc2c(c1)OCO2` (configuration not stated), the Potency is reported as “inactive”.
For `COc1ccc2cc(-c3[nH]ncc3CNCCn3nc(C)cc3C)ccc2c1`, the Potency was “inactive”.
In the case of `CN(C)c1ccc(C(=S)N2CCN(C(=S)Nc3ccc(Cl)cc3)CC2)cc1`, the Potency is reported as “inactive”.
With `Cc1cc2c(cc1S(=O)(=O)CCC(=O)NCc1ccccc1)OCC(=O)N2` the Potency was “inactive”.
For `CN(Cc1ccc2nsnc2c1)Cc1nc(Cc2cccc(F)c2)no1`, the Potency was “inactive”.
With `CN1CCN(C2=NCCO2)CC1` the Potency was “inactive”.
In the case of `CC1(c2ccc(Cl)cc2Cl)NC(=O)N(CC(=O)Nc2cccnc2Cl)C1=O` (configuration not stated), the Potency is reported as “inactive”.
In the case of `CC(=O)Nc1cccc2c1[n+]([O-])c(C)c(C)[n+]2[O-]`, the Potency is reported as “inactive”.
In the case of `CC1CN(C(=S)SCC(=O)c2ccccc2)CC(C)O1` (configuration not stated), the Potency is reported as 10 µM (active).
With `COc1ccccc1N1CCN(C(CNC(=O)Oc2ccccc2)c2cccnc2)CC1` (configuration not stated) the Potency was “inactive”.
With `CCN(CC)S(=O)(=O)c1ccc2nc(CSc3nnnn3-c3ccc(O)cc3)[nH]c2c1` the Potency was “inactive”.
In the case of `O=C(NN1C(=O)C2C3C=CC(C3)C2C1=O)c1ccco1` (configuration not stated), the Potency is reported as “inactive”.
With `CC1(C)C2CCC1(CS(=O)(=O)NCCc1c[nH]c3ccccc13)C(=O)C2` (configuration not stated) the Potency was “inactive”.
For `CCC1CCCCN1C(=O)CSc1nc2c(c(=O)n1C)SC(C)C2` (configuration not stated), the Potency was “inactive”.
With `O=C(NN1C(=O)C2C(C1=O)C1C=CC2C12CC2)c1ccccc1Cl` (configuration not stated) the Potency was “inactive”.
For `CC(C)/C=N/NC(=O)c1cc(Br)ccc1O`, the Potency was 10 µM (active).
For `Cc1ccc(S(=O)(=O)n2cccc2CO)cc1`, the Potency was “inactive”.
With `CCOC(=O)c1c(N)c(C#N)nn1-c1ccccc1C(=O)OC` the Potency was “inactive”.
For `C=CCn1c(SCC(=O)NC)nnc1C12CC3CC(CC(C3)C1)C2`, the Potency was “inactive”.
For `COc1ccc(CC(=O)N/N=C/c2cc([N+](=O)[O-])cc(Br)c2O)cc1`, the Potency was “inactive”.
With `C=CCn1c(-c2sc(-c3ccccc3)nc2C)n[nH]c1=S` the Potency was “inactive”.
For `COc1ccc(NC(=O)CN(C)C(=O)c2ccc(NC3CC3)c([N+](=O)[O-])c2)cc1`, the Potency was “inactive”.
With `S=c1[nH]c(-c2cccs2)cn1-c1ccccc1` the Potency was 11.2 µM (active).
With `COc1ccc(C2N=C(N)N=C(N)N2c2ccccc2)cc1OC` (configuration not stated) the Potency was “inactive”.
For `Cc1nc2ccccc2n1C(=O)N1CCOCC1`, the Potency was “inactive”.
In the case of `CC(C)CCNC(=O)C1CCCN(S(=O)(=O)c2ccc(F)cc2)C1` (configuration not stated), the Potency is reported as “inactive”.
With `Cc1cc(C(=O)N/N=C/c2cc([N+](=O)[O-])cc(C)c2O)n[nH]1` the Potency was 4.47 µM (active).
With `CC12CCC(C(=O)N(NC(=O)c3ccccc3O)C1=O)C2(C)C` (configuration not stated) the Potency was 2.82 µM (active).
With `CCOC(=O)c1sc(/N=C/C2=C(O)CC(C)(C)CC2=O)c(C(=O)OCC)c1C` the Potency was “inactive”.
For `COc1ccc(CNC(=O)c2c[nH]c3c(OC)cc(OC)cc3c2=O)cc1`, the Potency was “inactive”.
In the case of `CC1CN(C(=S)Nc2ccccc2F)CC(C)O1` (configuration not stated), the Potency is reported as “inactive”.
